From PubChem BioAssay (Tox21)
Records with an inconclusive call do not appear. Active and inactive are the calls of the source. Unless noted, calls follow the shape of the dose curve; as a rule, active = well fitted curve in the direction sought with a large enough effect in the repeat runs; inconclusive = weak or mixed curves; inactive = no such curve, though single readings can be large; an effect the other way counts as inactive or inconclusive.

Assays:
[1] = qHTS assay for small molecule agonists of the p53 signaling pathway (AID 651631; calls by dose curve; also: nearly all actives have a fitted effect of over 15% in size); details: HCT-116 p53RE-bla reporter, beta-lactamase FRET ratio, 16 h; series mostly up to 73.3 µM
Method in brief: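 HCT-116 cells carrying a stable p53 response element–beta-lactamase reporter were plated, rested 5 h at 37 °C, then exposed to compound in DMSO for 16 h at 37 °C; reporter activity was read as FRET substrate fluorescence after 2 h at room temperature.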

[2] = qHTS assay for small molecules that induce genotoxicity in human embryonic kidney cells expressing luciferase-tagged ATAD5 (AID 651632); details: HEK293T ATAD5-luciferase induction, 16 h; series mostly up to 83.3 µM; also: nearly all actives have a fitted effect of over 15% in size
Method in brief: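 ATAD5-luc HEK293T, 2,000 cells/well; cpd or DMSO pin-transferred; 16 hr, 37C/5% CO2; Amplite 30 min RT; luminescence.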

[3] = qHTS assay for small molecule agonists of the p53 signaling pathway - cell viability (AID 651633; calls by dose curve; also: nearly all actives have a fitted effect of over 30% in size; also: potency is read from the fitted curve at half-maximal effect); details: p53RE-bla HCT-116 viability, ATP luminescence, 16 h; series mostly up to 83.3 µM
Method in brief: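 p53RE-bla cells, seeded at 4,000 per well and rested 5 h at 37 C/5% CO2, received compounds in DMSO for 16 h at 37 C. CellTiter-Glo was then added, and luminescence was read after 30 min at room temperature to gauge cytotoxicity.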

[4] = qHTS assay for small molecules that induce genotoxicity in human embryonic kidney cells expressing luciferase-tagged ATAD5 - cell viability (AID 651634; calls by dose curve; also: nearly all actives have a fitted effect of over 25% in size; also: potency is read from the fitted curve at half-maximal effect); details: HEK293T ATAD5-luc cells viability, CellTiter-Fluor, 15.5 h; series mostly up to 83.3 µM
Method in brief: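 Fluorescence from CellTiter-Fluor, reporting protease activity within live cells, served as the viability read-out. HEK293T cells carrying luciferase-tagged ATAD5 had been treated with compound for 15.5 hr at 37C.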

[5] = qHTS assay for small molecule disruptors of the mitochondrial membrane potential (AID 720635); details: HepG2 mitochondrial membrane potential, Mito-MPS dye ratio; series mostly up to 83.2 µM; also: potency is read from the fitted curve at half-maximal effect
Method in brief: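 HepG2 cells (2,000/well) attached overnight at 37C, then took compound for 1 hr at 37C, 5% CO2. Mito-MPS dye was added for 30 min; fluorescence was read at 490/535 nm (monomers) and 540/590 nm (aggregates).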

[6] = qHTS assay to test for compound auto fluorescence at 590 nm (red) in HepG2 cells (AID 720674); details: HepG2 autofluorescence, red 540/590 nm, 1 h; series mostly up to 91.3 µM
Method in brief: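 Compound auto-fluorescence is scored relative to Rose Bengal sodium, measured at 540/590 nm in live HepG2 cultures after 1 hr compound contact (37 C, 5% CO2).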

[7] = qHTS assay to test for compound auto fluorescence at 535 nm (green) in HepG2 cells (AID 720675); details: green autofluorescence 485/535 nm, 1 h; series mostly up to 91.3 µM
[8] = qHTS assay to test for compound auto fluorescence at 460 nm (blue) in HEK293 cells (AID 720678); details: blue autofluorescence 405/460 nm; series mostly up to 91.3 µM
Method in brief: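 Blue read-out at excitation 405 nm and emission 460 nm follows overnight compound exposure of HEK293 cells at 37C in 5% CO2. Activity is given as auto fluorescence equivalency to triamterene.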

[9] = qHTS assay to test for compound auto fluorescence at 590 nm (red) in HEK293 cells (AID 720679); details: red autofluorescence 540/590 nm; series mostly up to 91.3 µM
Method in brief: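 Red channel, Ex/Em 540/590nm; signal expressed as equivalency to Rose Bengal sodium. HEK293, 2,000 cells/well, 10% dialyzed FBS; 23 nL compound pinned after 4-5 hr attachment; overnight 37C/5% CO2 before reading.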

[10] = qHTS assay to test for compound auto fluorescence at 535 nm (green) in HEK293 cells (AID 720680); details: green autofluorescence 485/535 nm; series mostly up to 91.3 µM
[11] = qHTS assay to test for compound auto fluorescence at 460 nm (blue) in HEK293 cell free culture (AID 720681); details: cell-free medium, autofluorescence 405/460 nm (blue); series mostly up to 91.3 µM
Method in brief: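 Test compounds were pinned into cell-free culture medium (DMEM with 10% FBS) and fluorescence was read directly at Ex/Em 405/460 nm. Signals were expressed as fluorescence equivalents of triamterene, with DMSO vehicle as control.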

[12] = qHTS assay to test for compound auto fluorescence at 535 nm (green) in HEK293 cell free culture (AID 720682); details: cell-free medium, green autofluorescence 485/535 nm; series mostly up to 91.3 µM
Method in brief: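 Read-out: 485/535 nm fluorescence intensity, calibrated against fluorescein. Medium only (DMEM + 10% FBS, no cells); test compound or DMSO vehicle added by pintool before plate reading.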

[13] = qHTS assay to test for compound auto fluorescence at 590 nm (red) in HEK293 cell free culture (AID 720683); details: cell-free medium autofluorescence, Ex540/Em590 red; series mostly up to 91.3 µM
Method in brief: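 Tox21 10K library compounds were pinned into cell-free DMEM with 10% FBS and fluorescence was read at excitation 540 nm. Activity is expressed as Rose Bengal sodium equivalency.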

[14] = qHTS assay to test for compound auto fluorescence at 590 nm (red) in HepG2 cell free culture (AID 720684); details: cell-free medium autofluorescence, red 540/590 nm; series mostly up to 91.3 µM
Method in brief: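 Measured in medium alone (MEM containing 10% FBS) following pintool addition of compound; emission at 590 nm with 540 nm excitation, referenced to Rose Bengal sodium.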

[15] = qHTS assay to test for compound auto fluorescence at 460 nm (blue) in HepG2 cell free culture (AID 720685); details: Cell-free culture medium, blue autofluorescence 405/460 nm; series mostly up to 91.3 µM
Method in brief: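 Compound (23 nL) or DMSO pinned into cell-free MEM with 10% FBS; blue fluorescence read at 405/460 nm excitation/emission, expressed as auto-fluorescence equivalency to triamterene.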

[16] = qHTS assay to test for compound auto fluorescence at 535 nm (green) in HepG2 cell free culture (AID 720686); details: Cell-free medium, green autofluorescence 485/535 nm; series mostly up to 91.3 µM
[17] = qHTS assay to test for compound auto fluorescence at 460 nm (blue) in HepG2 cells (AID 720687); details: autofluorescence 405/460 nm, 1 h; series mostly up to 91.3 µM
Method in brief: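 Cells (2,000/well in MEM with 10% FBS) attached overnight at 37 C, then were exposed to compound or DMSO for 1 hr at 37 C, 5% CO2. Fluorescence read at Ex/Em 405/460 nm, expressed as triamterene-equivalent signal.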

[18] = biological target: Glucocorticoid receptor (Homo sapiens) (UniProt P04150); test: qHTS assay to identify small molecule agonists of the glucocorticoid receptor (GR) signaling pathway (AID 720691; active = well fitted activation curve with a large enough effect in the signal ratio in the repeat runs, not every such curve was filed as active; the % refers to the signal ratio); details: GR-bla HeLa, beta-lactamase reporter ratio, 18 h; series mostly up to 62.4 µM
Chain of Glucocorticoid receptor (Homo sapiens) (P04150 whole entry, looked up): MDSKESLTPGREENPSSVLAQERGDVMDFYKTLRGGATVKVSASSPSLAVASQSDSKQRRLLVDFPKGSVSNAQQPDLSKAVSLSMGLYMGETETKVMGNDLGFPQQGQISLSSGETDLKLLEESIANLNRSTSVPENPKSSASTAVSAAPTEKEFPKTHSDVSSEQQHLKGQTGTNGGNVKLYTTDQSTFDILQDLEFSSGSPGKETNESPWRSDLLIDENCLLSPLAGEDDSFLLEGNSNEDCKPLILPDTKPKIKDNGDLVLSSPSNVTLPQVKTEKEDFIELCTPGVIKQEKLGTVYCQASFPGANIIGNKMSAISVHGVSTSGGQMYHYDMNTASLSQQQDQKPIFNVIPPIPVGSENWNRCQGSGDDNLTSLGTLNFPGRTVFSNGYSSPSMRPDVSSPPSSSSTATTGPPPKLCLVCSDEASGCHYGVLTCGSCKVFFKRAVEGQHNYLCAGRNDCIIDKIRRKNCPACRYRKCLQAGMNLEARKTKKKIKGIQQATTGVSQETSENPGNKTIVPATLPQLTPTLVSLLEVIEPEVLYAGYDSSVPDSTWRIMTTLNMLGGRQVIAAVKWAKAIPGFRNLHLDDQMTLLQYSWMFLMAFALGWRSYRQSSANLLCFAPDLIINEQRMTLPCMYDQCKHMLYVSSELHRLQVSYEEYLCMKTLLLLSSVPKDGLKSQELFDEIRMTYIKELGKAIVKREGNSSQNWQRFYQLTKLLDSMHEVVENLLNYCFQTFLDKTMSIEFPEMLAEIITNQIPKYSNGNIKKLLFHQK
Method in brief: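 Fluorescence intensity from LiveBLAzer B/G FRET substrate (2 h, room temperature) reports beta-lactamase expression driven by the glucocorticoid response element in GR-bla HeLa cells after 18 h compound exposure at 37 C.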

[19] = biological target: Glucocorticoid receptor (Homo sapiens) (UniProt P04150); test: qHTS assay to identify small molecule antagonists of the glucocorticoid receptor (GR) signaling pathway (AID 720692; active = well fitted inhibition curve with a large enough effect in the signal ratio in the repeat runs, not every such curve was filed as active; the % refers to the signal ratio); details: GR-bla HeLa, beta-lactamase FRET ratio, dexamethasone-stimulated, 18 h; series mostly up to 58.5 µM
Method in brief: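 HeLa GR-bla cells; cmpd + dex 5 nM final, 18 h 37 C; LiveBLAzer B/G FRET substrate 2 h RT; fluorescence intensity read. Antagonist mode, qHTS.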

[20] = qHTS assay for small molecule disruptors of the mitochondrial membrane potential - cell viability (AID 720634; calls by dose curve; also: nearly all actives have a fitted effect of over 20% in size; also: potency is read from the fitted curve at half-maximal effect); details: HepG2 viability, ATP luminescence (CellTiter-Glo), 1 h; series mostly up to 83.2 µM
Method in brief: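 Cells: HepG2, 2,000/well, attached overnight. Compound 1 hr, 37 C/5% CO2. +m-MPI dye, +CellTiter-Glo 30 min RT. Readout: luminescence (ATP).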
% is scaled to controls: 0 for no effect and ±100 for the full control effect.

C[C@@H](O)[C@H](N)C(=O)O
inactive: Potency [1] | Potency [2] | Potency [3] | Potency [4] | Potency [5] | Potency [6] | Potency [7] | Potency [8] | Potency [9] | Potency [10] | Potency [11] | Potency [12] | Potency [13] | Potency [14] | Potency [15] | Potency [16] | Potency [17] | Potency [18] | Potency [19]

CCCCCCCC/C=C\CCCCCCCCN
inactive: Potency [1] | Potency [2] | Potency [3] | Potency [20] | Potency [5] | Potency [6] | Potency [7] | Potency [8] | Potency [9] | Potency [10] | Potency [11] | Potency [12] | Potency [13] | Potency [14] | Potency [15] | Potency [16]

Nc1nc2c(ncn2COCCO)c(=O)[nH]1
inactive: Potency [1] | Potency [2] | Potency [3] | Potency [20] | Potency [5] | fluorescence, relative to Rose Bengal [6] 2e-05% [at 18.6 µM] | fluorescence, % of fluorescein control [7] 0.0011% [at 18.6 µM] | fluorescence, % of triamterene [8] -0.0369% [at 18.6 µM] | fluorescence, % of fluorescent control [9] -0.073% [at 18.6 µM] | fluorescence, % of fluorescein [10] 0.029% [at 18.6 µM] | fluorescence, % of fluorescent control [11] 0.0219% [at 18.6 µM] | activity change [12] -0.0229% [at 18.6 µM, stronger effect = higher value] | fluorescence, % of fluorescent control [13] 0.0201% [at 18.6 µM] | fluorescence, % of Rose Bengal [14] -0.264% [at 18.6 µM] | fluorescence, % of fluorescent control [15] 0.0242% [at 18.6 µM] | fluorescence, % of fluorescein control [16] -0.0997% [at 18.6 µM] | Potency [18] | Potency [19]

CC(C)(C)c1csc(-c2cc3cc(OCc4ccccc4CC(=O)O)ccc3o2)n1
inactive: Potency [2] | Potency [6] | Potency [7] | Potency [8] | Potency [9] | Potency [10] | Potency [11] | Potency [12] | Potency [13] | Potency [14] | Potency [15] | Potency [16]
active: Potency [3] 15.4 µM | Potency [4] 24.3 µM | Potency [20] 61.1 µM | Potency [5] 4.86 µM

C=CCCC(=O)/C=C/C1C(C)=CCCC1(C)C (stereo unspecified)
inactive: Potency [2] | Potency [3] | Potency [4] | Potency [20] | Potency [6] | Potency [7] | Potency [8] | Potency [9] | Potency [10] | Potency [11] | Potency [12] | Potency [13] | Potency [14] | Potency [15] | Potency [18] | Potency [19]
active: Potency [5] 61.1 µM
